From PubChem BioAssay AID1159580 (chemical genetic matrix, 2015)
Out of some 5,500 compounds screened, about 2,000 (36%) were called active. Not shown: some 18% with an inconclusive outcome. No stated cut-off is given here; in the data, active means normalized growth mostly below about 0.91 (no sharp cut-off); inconclusive means no clear call, values can overlap the other calls; inactive means mostly above about 0.92. Some of the results follow.

Assay: chemical genetic growth profiling, strain panel (AID 1159580);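 further: tested at 20 µM; growth read once vehicle control cultures reached saturation at 30 °C; 1 = growth at the plate median or of vehicle wells; lower values mean less growth of the strain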
Settings: growth OD

Measured: normalized growth

CCCCCC(O)C1C(=O)OC(C)C(O)/C=C/C=C/C=C/C=C/C=C(\C)C(O)CC(O)CC(O)CC(O)CC(O)CC(O)CC1O (configuration not stated)
inactive: S. cerevisiae deletion strains, locus YJR075W, strain HOC1, active compounds read low 0.994 | S. cerevisiae deletion strains, locus YKL009W, strain mrt4, active compounds read low 0.999 | S. cerevisiae deletion strains, locus YKL068W, active compounds read low 1.03 | S. cerevisiae deletion strains, locus YKL085W, strain MDH1 (second series), active compounds read low 0.975 | S. cerevisiae deletion strains, locus YKL085W, strain MDH1, active compounds read low 0.975 | S. cerevisiae deletion strains, locus YKL160W, strain elf1, active compounds read low 1.01 | S. cerevisiae deletion strains, locus YKL190W, strain CNB1, active compounds read low 1.01 | S. cerevisiae deletion strains, locus YKR001C, strain vps1, active compounds read low 1.03 | S. cerevisiae deletion strains, locus YKR026C, strain gcn3, active compounds read low 0.966 | S. cerevisiae deletion strains, locus YKR091W, strain srl3, active compounds read low 0.995 | S. cerevisiae deletion strains, locus YLL001W, strain dnm1, active compounds read low 1.01 | S. cerevisiae deletion strains, locus YLL026W, active compounds read low 0.982 | S. cerevisiae deletion strains, locus YLL041C, strain sdh2, active compounds read low 0.994 | S. cerevisiae deletion strains, locus YLR027C, strain aat2, active compounds read low 0.983 | S. cerevisiae deletion strains, locus YLR039C, strain RIC1, active compounds read low 1.08 | S. cerevisiae deletion strains, locus YLR058C, strain SHM2, active compounds read low 1.01 | S. cerevisiae deletion strains, locus YLR102C, strain apc9, active compounds read low 1.02 | S. cerevisiae deletion strains, locus YLR113W, strain HOG1, active compounds read low 0.951 | S. cerevisiae deletion strains, locus YLR221C, strain rsa3, active compounds read low 1 | S. cerevisiae deletion strains, locus YLR258W, strain gsy2, active compounds read low 0.991 | S. cerevisiae deletion strains, locus YLR262C, strain YPT6 (second series), active compounds read low 0.997 | S. cerevisiae deletion strains, locus YLR262C, strain YPT6, active compounds read low 1.09 | S. cerevisiae deletion strains, locus YLR268W, strain sec22, active compounds read low 1.02 | S. cerevisiae deletion strains, locus YLR320W, strain mms22, active compounds read low 0.992 | S. cerevisiae deletion strains, locus YLR330W, strain CHS5, active compounds read low 1.01 | S. cerevisiae deletion strains, locus YLR342W, strain FKS1 (second series), active compounds read low 1.06 | S. cerevisiae deletion strains, locus YLR342W, strain FKS1, active compounds read low 0.983 | S. cerevisiae deletion strains, locus YLR357W, strain rsc2, active compounds read low 0.972 | S. cerevisiae deletion strains, locus YLR370C, strain arc18, active compounds read low 0.982 | S. cerevisiae deletion strains, locus YLR371W, strain rom2, active compounds read low 1.02 | S. cerevisiae deletion strains, locus YLR384C, strain iki3, active compounds read low 0.985 | S. cerevisiae deletion strains, locus YLR418C, strain cdc73, active compounds read low 1.02 | S. cerevisiae deletion strains, locus YML016C, strain PPZ1, active compounds read low 1.01 | S. cerevisiae deletion strains, locus YML032C, strain rad52, active compounds read low 1.04 | S. cerevisiae deletion strains, locus YML120C, strain ndi1, active compounds read low 1 | S. cerevisiae deletion strains, locus YML124C, strain tub3, active compounds read low 1.02 | S. cerevisiae deletion strains, locus YMR058W, strain fet3, active compounds read low 0.997 | S. cerevisiae deletion strains, locus YMR078C, strain ctf18, active compounds read low 1.03 | S. cerevisiae deletion strains, locus YMR125W, strain sto1, active compounds read low 0.959 | S. cerevisiae deletion strains, locus YMR129W, active compounds read low 0.977 | S. cerevisiae deletion strains, locus YMR205C, strain PFK2, active compounds read low 0.955 | S. cerevisiae deletion strains, locus YMR223W, strain ubp8, active compounds read low 1.03 | S. cerevisiae deletion strains, locus YMR231W, strain pep5, active compounds read low 1 | S. cerevisiae deletion strains, locus YMR263W, strain SAP30, active compounds read low 1.01 | S. cerevisiae deletion strains, locus YMR307W, strain GAS1, active compounds read low 1.12 | S. cerevisiae deletion strains, locus YNL067W, strain RPL9B, active compounds read low 1.01 | S. cerevisiae deletion strains, locus YNL071W, strain lat1, active compounds read low 0.996 | S. cerevisiae deletion strains, locus YNL128W, strain TEP1, active compounds read low 0.998 | S. cerevisiae deletion strains, locus YNL153C, strain GIM3, active compounds read low 0.994 | S. cerevisiae deletion strains, locus YNL183C, strain NPR1, active compounds read low 0.928 | S. cerevisiae deletion strains, locus YNL209W, strain ssb2, active compounds read low 0.997 | S. cerevisiae deletion strains, locus YNL233W, strain BNI4, active compounds read low 1 | S. cerevisiae deletion strains, locus YNL248C, strain rpa49, active compounds read low 1.01 | S. cerevisiae deletion strains, locus YNL250W, strain rad50, active compounds read low 1 | S. cerevisiae deletion strains, locus YNL271C, strain bni1, active compounds read low 1.02 | S. cerevisiae deletion strains, locus YNL298W, strain CLA4, active compounds read low 1.02 | S. cerevisiae deletion strains, locus YNL307C, strain MCK1, active compounds read low 1.06 | S. cerevisiae deletion strains, locus YNL322C, strain KRE1 (second series), active compounds read low 0.989 | S. cerevisiae deletion strains, locus YNL322C, strain KRE1, active compounds read low 1.01 | S. cerevisiae deletion strains, locus YNR049C, strain mso1, active compounds read low 0.984 | S. cerevisiae deletion strains, locus YNR052C, strain pop2, active compounds read low 1.02 | S. cerevisiae deletion strains, locus YOL006C, strain TOP1, active compounds read low 1.01 | S. cerevisiae deletion strains, locus YOL012C, strain htz1 1.12 | S. cerevisiae deletion strains, locus YOL147C, strain pex11, active compounds read low 1.02 | S. cerevisiae deletion strains, locus YOR001W, strain rrp6, active compounds read low 1 | S. cerevisiae deletion strains, locus YOR061W, strain CKA2, active compounds read low 1.01 | S. cerevisiae deletion strains, locus YOR069W, strain VPS5, active compounds read low 0.999 | S. cerevisiae deletion strains, locus YOR070C, strain gyp1, active compounds read low 0.989 | S. cerevisiae deletion strains, locus YOR080W, strain dia2, active compounds read low 0.976 | S. cerevisiae deletion strains, locus YOR083W, strain WHI5, active compounds read low 1.01 | S. cerevisiae deletion strains, locus YOR106W, strain vam3, active compounds read low 1.01 | S. cerevisiae deletion strains, locus YOR136W, strain idh2, active compounds read low 1.03 | S. cerevisiae deletion strains, locus YOR144C, strain elg1, active compounds read low 1.03 | S. cerevisiae deletion strains, locus YOR184W, strain ser1, active compounds read low 1.06 | S. cerevisiae deletion strains, locus YOR231W, strain MKK1, active compounds read low 0.954 | S. cerevisiae deletion strains, locus YOR265W, strain rbl2, active compounds read low 0.995 | S. cerevisiae deletion strains, locus YOR270C, strain vph1, active compounds read low 1.01 | S. cerevisiae deletion strains, locus YOR290C, strain snf2, active compounds read low 0.995 | S. cerevisiae deletion strains, locus YOR316C, strain cot1, active compounds read low 1.02 | S. cerevisiae deletion strains, locus YPL051W, strain arl3, active compounds read low 0.996 | S. cerevisiae deletion strains, locus YPL055C, strain LGE1, active compounds read low 1.01 | S. cerevisiae deletion strains, locus YPL078C, strain atp4, active compounds read low 1.01 | S. cerevisiae deletion strains, locus YPL106C, strain sse1, active compounds read low 0.987 | S. cerevisiae deletion strains, locus YPL240C, strain hsp82, active compounds read low 1.02 | S. cerevisiae deletion strains, locus YPL241C, strain CIN2, active compounds read low 1.01 | S. cerevisiae deletion strains, locus YPL256C, strain CLN2, active compounds read low 0.975 | S. cerevisiae deletion strains, locus YPR119W, strain clb2, active compounds read low 1.02 | S. cerevisiae deletion strains, locus YPR141C, strain kar3, active compounds read low 1.03 | S. cerevisiae deletion strains, locus YPR163C, strain tif3, active compounds read low 1.02 | S. cerevisiae deletion strains, locus YPR167C, strain met16, active compounds read low 1.02 | S. cerevisiae deletion strains, strain wtn01, active compounds read low 1.01 | S. cerevisiae strains, strain wild type, active compounds read low 1.01
